Here are results for nine compounds from PubChem BioAssay.

Activity calls are given as the source filed them.

For assay [1], the system named is PRMT1 (protein arginine N-methyltransferase 1). The assay can be described thus: PRMT1 binders on small-molecule microarrays, primary screen, biochemical, small-molecule microarray, 635 nm fluorescence (AID 1088).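 Note: binding of Prmt1 protein to compounds spotted on small-molecule microarray slides.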 The conditions noted are these: small-molecule microarray binding, higher = more signal.
Assay [2] can be described thus: yeast growth modulation, basal conditions, primary screen, YJM789 clinical isolate, OD600, 24 h (AID 1089).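 Note: growth of clinical yeast isolate S. cerevisiae YJM 789 seeded 1000 cells per well; test concentration not given here.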 The conditions noted are these: S. cerevisiae YJM789 growth, higher = more signal, called active from +8 up or from −8 down.
A short description of assay [3]: fission yeast growth modulation, primary screen, strain 972, OD600, 24 h, no modulator (AID 1090).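 Note: basal condition with compound alone and no growth modifier present; test concentration not given here.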 The conditions noted are these: S. pombe 972 growth, higher = more signal, called active from +8 up or from −8 down.
The nature of assay [4]: S. cerevisiae growth modulation with rapamycin, primary screen, strain BY4716, OD600, 96 h (AID 1091). Note: test concentration not given here. The conditions noted are these: higher = more signal, called active from +8 up or from −8 down.
Assay [5] concerns the target Torsin-1A-interacting protein 2 (Homo sapiens) (UniProt Q8NFQ8). Nature of the assay: LULL1 binders on small-molecule microarray, primary screen, cell lysate, human LULL1 lysate, 635/667 nm fluorescence (AID 1092).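 Note: probe is lysate of COS7 cells overexpressing human LULL1; score merges per-feature 667 nm fluorescence with signal-to-noise.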 The conditions noted are these: hLULL1 lysate binding, 635 nm fluorescence, higher = more signal.
Assay [6] in a line: E. coli growth modulation, two-sided OD650, primary screen, E. coli filamentation project, strain DRC41, 24 h (AID 1093).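 Note: MC1000 strain lacking acrAB efflux and sulA so SOS filamentation is blocked; test concentration not given here.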 The conditions noted are these: OD650, 24 h, higher = more signal, called active from +8 up or from −8 down.
Assay [7] can be described thus: small-molecule microarray binders of probe aLefty2, primary screen, biochemical, biotinylated probe, 635/667 nm fluorescence (AID 1094).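 Note: score merges spot fluorescence near 667 nm with spot signal-to-noise ratio.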 The conditions noted are these: higher = more signal.
For assay [8], the system named is Noggin (protein binding on small-molecule microarray). Nature of the assay: Noggin binders on small-molecule microarray, primary screen, biochemical, 635/667 nm fluorescence (AID 1095).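 Note: score merges 667 nm feature fluorescence with signal to noise over triplicate slides.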 The conditions noted are these: 635 nm fluorescence, higher = more signal.
Assay [9] concerns the target Neurogenic locus notch homolog protein 3 (Homo sapiens) (UniProt Q9UM47). Nature of the assay: NOTCH3 binders on small-molecule microarray, primary screen, biochemical, 635/667 nm fluorescence (AID 1096). The conditions noted are these: NOTCH3 binding, 635 nm fluorescence, higher = more signal.
A short description of assay [10]: small-molecule microarray binders of probe aEGFR, primary screen, biochemical, biotinylated probe, 635/667 nm fluorescence (AID 1097).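 Note: probe is a biotinylated anti-EGFR antibody binding compounds printed on slides; score combines fluorescence near 667 nm and signal to noise of each spot.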 The conditions noted are these: higher = more signal.
In assay [11] the test system is Plasmodium falciparum Sir2 (PF13_0152, Sir2A). The assay can be described thus: pfSir2 binders on small-molecule microarrays, primary screen, biochemical, small-molecule microarray, 635 nm fluorescence (AID 1098).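 Note: score merges spot fluorescence intensity with its signal-to-noise ratio.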 The conditions noted are these: small-molecule microarray binding, fluorescence 635 nm; higher = more signal.
Assay [12] can be described thus: small-molecule microarray binders of probe aDKK1, primary screen, biochemical, biotinylated probe, 635/667 nm fluorescence (AID 1099).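 Note: score merges 667nm spot fluorescence with signal to noise across triplicate slides; reference of the scale not given here.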 The conditions noted are these: higher = more signal.
Assay [13] in a line: small-molecule microarray binders of probe aCHRDL2, primary screen, biochemical, biotinylated probe, 635/667 nm fluorescence (AID 1100). The conditions noted are these: higher = more signal.
Assay [14] can be described thus: splicing luciferase reporter signal modulators, primary screen, spliceosome inhibition project, cell-based, HEK293, splice +/- reporter (AID 1101).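 Note: HEK293 cells carrying a splicing-competent luciferase reporter gene; test concentration not given here.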 The conditions noted are these: luminescence, 24 h, higher = more signal, called active from +8 up or from −8 down.
In assay [15] the target is Fibroblast growth factor 10 (Homo sapiens) (UniProt O15520). Nature of the assay: FGF10 binders on small-molecule microarrays, primary screen, biochemical, small-molecule microarray, 635 nm fluorescence (AID 1102). The conditions noted are these: FGF10 binding, fluorescence 635 nm, higher = more signal.
Assay [16] deals with glycogen synthase kinase-3 (GSK3A per assay name; protocol says GSK3B). Nature of the assay: GSK3 binders on small-molecule microarrays, primary screen, biochemical, small-molecule microarray, 635 nm fluorescence, GSK3A (AID 1103). Note: the record names both GSK3A and GSK3B. The conditions noted are these: small-molecule microarray binding, fluorescence 635 nm; higher = more signal.
In assay [17] the target is Epidermal growth factor receptor (Homo sapiens) (UniProt P00533). Nature of the assay: EGFR binders on small-molecule microarrays, primary screen, biochemical, small-molecule microarray, 635 nm fluorescence (AID 1104).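 Note: score merges 667 nm emission intensity with spot signal to noise over triplicate slides.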 The conditions noted are these: EGFR binding, higher = more signal.
Assay [18] has as its target Follistatin-related protein 3 (Homo sapiens) (UniProt O95633). The assay can be described thus: FSTL3 binders on small-molecule microarrays, primary screen, biochemical, small-molecule microarray, 635 nm fluorescence (AID 1105).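 Note: score merges emission near 667 nm and signal to noise per printed spot across three slides.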 The conditions noted are these: FSTL3 binding, higher = more signal.
Assay [19] addresses Dickkopf-related protein 1 (Homo sapiens) (UniProt O94907). The assay can be described thus: DKK1 binders on small-molecule microarrays, primary screen, biochemical, small-molecule microarray, 635 nm fluorescence scan (AID 1106).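 Note: score merges emission near 667 nm with signal to noise over three replicate slides.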 The conditions noted are these: DKK1 binding, higher = more signal.
Assay [20] relates to Inhibin beta A chain (activin A). Nature of the assay: INHBA (activin A) binders on microarrays, primary screen, biochemical, small-molecule microarray, 635 nm fluorescence scan (AID 1107).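 Note: mouse activin A protein probed at 4.33 µg/mL on printed slides; score merges bound-protein fluorescence near 667 nm with spot signal-to-noise.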 The conditions noted are these: small-molecule microarray binding, higher = more signal.

Sequence of Neurogenic locus notch homolog protein 3 (Homo sapiens) (Q9UM47 whole entry, looked up): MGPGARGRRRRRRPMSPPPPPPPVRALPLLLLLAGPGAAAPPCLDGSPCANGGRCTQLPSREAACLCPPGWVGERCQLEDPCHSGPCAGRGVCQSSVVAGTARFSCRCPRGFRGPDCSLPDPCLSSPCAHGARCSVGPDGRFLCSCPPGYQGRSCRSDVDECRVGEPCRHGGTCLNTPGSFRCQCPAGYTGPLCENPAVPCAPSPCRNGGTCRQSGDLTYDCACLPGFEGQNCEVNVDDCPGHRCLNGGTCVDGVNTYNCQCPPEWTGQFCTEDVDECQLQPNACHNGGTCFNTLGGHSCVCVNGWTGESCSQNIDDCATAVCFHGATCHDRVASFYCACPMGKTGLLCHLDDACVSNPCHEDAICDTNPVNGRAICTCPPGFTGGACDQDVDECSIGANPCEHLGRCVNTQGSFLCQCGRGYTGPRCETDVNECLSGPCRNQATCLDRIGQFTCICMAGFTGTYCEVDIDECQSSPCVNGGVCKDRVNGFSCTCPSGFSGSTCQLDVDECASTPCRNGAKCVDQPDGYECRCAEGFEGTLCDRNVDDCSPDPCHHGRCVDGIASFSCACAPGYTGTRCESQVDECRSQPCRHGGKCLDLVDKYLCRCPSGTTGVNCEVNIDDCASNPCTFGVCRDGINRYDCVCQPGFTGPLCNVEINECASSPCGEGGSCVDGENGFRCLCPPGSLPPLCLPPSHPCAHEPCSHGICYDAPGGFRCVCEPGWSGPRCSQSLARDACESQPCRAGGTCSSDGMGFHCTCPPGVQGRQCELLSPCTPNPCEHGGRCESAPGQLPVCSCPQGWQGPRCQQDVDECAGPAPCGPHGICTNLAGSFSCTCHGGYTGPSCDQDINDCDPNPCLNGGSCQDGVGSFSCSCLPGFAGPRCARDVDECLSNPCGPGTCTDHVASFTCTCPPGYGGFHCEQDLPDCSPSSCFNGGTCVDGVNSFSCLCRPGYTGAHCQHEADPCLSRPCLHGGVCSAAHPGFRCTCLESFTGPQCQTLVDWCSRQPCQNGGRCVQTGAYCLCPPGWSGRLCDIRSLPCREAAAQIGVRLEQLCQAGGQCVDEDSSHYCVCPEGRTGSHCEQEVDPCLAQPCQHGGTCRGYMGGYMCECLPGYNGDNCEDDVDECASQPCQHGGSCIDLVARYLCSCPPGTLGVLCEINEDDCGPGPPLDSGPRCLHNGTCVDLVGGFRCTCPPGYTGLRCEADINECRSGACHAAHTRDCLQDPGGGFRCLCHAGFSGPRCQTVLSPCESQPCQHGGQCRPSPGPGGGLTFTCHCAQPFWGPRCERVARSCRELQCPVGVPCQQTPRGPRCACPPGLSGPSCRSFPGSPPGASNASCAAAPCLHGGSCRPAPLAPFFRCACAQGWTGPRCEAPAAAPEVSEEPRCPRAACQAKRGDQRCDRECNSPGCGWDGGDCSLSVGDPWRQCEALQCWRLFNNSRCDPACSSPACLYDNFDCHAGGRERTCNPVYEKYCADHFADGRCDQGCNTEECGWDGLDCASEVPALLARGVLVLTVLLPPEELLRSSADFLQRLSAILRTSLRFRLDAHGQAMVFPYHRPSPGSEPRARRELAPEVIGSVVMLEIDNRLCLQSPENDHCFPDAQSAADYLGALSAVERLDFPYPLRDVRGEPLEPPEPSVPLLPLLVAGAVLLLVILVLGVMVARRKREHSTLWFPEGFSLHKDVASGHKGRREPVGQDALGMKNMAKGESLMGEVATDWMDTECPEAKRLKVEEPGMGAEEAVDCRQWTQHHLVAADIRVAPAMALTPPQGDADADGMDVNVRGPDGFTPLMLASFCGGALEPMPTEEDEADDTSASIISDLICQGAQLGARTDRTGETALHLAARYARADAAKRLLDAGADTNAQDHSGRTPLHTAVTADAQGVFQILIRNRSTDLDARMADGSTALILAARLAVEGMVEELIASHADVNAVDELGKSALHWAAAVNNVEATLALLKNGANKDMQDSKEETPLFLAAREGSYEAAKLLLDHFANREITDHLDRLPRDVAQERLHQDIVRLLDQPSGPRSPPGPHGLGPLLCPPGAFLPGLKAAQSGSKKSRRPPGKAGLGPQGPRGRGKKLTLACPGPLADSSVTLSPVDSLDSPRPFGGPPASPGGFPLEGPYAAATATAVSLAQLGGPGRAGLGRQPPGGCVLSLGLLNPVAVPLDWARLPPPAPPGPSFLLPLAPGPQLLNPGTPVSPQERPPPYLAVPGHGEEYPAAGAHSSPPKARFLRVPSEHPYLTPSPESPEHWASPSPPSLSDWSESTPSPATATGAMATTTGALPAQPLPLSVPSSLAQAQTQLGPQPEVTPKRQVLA
Sequence of Epidermal growth factor receptor (Homo sapiens) (P00533 whole entry, looked up): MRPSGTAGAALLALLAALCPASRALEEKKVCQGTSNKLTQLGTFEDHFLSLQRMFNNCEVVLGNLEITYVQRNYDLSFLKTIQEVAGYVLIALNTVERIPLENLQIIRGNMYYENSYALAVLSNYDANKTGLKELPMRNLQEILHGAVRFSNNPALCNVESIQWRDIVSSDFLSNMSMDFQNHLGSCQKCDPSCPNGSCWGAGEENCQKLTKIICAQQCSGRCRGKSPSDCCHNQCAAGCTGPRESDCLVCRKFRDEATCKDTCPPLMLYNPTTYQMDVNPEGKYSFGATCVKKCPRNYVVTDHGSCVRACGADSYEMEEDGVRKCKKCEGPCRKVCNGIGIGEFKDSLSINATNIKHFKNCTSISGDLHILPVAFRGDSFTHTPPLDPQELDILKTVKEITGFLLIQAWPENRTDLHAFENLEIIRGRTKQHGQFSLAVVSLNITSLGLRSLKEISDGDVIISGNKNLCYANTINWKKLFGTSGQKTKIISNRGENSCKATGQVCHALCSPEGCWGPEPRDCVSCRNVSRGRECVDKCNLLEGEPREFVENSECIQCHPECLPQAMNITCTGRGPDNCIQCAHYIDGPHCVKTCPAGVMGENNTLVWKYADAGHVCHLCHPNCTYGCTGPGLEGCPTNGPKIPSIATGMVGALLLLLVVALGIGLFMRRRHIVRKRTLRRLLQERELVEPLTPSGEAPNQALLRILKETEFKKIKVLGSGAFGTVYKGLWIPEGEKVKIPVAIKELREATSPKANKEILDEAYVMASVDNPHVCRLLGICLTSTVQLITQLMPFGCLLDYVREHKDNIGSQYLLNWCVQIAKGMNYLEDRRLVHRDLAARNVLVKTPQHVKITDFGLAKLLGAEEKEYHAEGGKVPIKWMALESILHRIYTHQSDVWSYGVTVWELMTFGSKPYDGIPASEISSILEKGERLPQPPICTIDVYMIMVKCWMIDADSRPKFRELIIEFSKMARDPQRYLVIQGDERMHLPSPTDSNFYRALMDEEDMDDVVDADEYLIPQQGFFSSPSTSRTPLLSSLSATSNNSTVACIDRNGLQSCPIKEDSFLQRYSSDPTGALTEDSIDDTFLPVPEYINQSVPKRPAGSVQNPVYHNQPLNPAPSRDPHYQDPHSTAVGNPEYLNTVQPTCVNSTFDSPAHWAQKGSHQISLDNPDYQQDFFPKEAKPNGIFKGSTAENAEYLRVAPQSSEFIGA
Sequence of Follistatin-related protein 3 (Homo sapiens) (O95633 whole entry, looked up): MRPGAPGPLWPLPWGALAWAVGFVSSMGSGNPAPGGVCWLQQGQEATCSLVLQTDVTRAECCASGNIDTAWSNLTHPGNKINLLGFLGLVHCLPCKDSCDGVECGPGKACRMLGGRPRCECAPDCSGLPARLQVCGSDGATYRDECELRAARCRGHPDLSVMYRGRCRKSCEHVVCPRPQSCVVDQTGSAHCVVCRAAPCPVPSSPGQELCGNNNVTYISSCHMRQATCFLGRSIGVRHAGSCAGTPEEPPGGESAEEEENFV
Sequence of Dickkopf-related protein 1 (Homo sapiens) (O94907 whole entry, looked up): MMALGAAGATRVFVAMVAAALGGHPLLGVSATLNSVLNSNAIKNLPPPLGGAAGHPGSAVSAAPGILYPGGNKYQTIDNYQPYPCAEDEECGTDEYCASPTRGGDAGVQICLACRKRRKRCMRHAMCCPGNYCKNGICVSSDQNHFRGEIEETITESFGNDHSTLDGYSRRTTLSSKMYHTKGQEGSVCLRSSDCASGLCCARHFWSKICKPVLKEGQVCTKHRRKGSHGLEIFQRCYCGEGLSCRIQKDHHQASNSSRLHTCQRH
Sequence of Fibroblast growth factor 10 (Homo sapiens) (O15520 whole entry, looked up): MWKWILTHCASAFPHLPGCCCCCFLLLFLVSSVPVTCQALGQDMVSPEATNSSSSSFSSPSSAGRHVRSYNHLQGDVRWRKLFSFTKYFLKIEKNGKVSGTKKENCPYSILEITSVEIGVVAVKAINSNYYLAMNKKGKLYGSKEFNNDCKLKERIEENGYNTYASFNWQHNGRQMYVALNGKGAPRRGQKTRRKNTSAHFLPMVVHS
Sequence of Torsin-1A-interacting protein 2 (Homo sapiens) (Q8NFQ8 whole entry, looked up): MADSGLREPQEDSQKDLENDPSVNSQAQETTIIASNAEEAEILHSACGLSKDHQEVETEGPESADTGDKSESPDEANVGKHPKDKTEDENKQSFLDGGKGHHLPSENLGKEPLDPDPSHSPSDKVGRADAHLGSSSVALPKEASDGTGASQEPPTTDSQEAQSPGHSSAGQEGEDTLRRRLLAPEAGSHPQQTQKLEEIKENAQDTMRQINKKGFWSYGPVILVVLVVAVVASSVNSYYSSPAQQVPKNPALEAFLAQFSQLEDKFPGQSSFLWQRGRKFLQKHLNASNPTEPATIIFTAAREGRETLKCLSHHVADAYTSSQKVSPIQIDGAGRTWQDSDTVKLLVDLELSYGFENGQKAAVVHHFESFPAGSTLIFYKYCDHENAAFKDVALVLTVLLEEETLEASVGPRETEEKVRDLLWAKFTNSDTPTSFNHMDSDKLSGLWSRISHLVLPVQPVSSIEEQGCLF

Turning to `COc1cccc([C@H]2N[C@H](C(=O)O)CC[C@@H]2C)c1`, the composite z-score in [1] is -0.158; in [5], 0.0605; in [7] it was -0.23; in [8], 0.002; in assay [9], 0.202; in [10], -0.139. The composite z-score was -0.406 in [11]; -0.251 in assay [12]; -0.136 in [13]; -0.401 in assay [15]; 0.0602 in assay [16]; 0.194 in assay [17]. The composite z-score in assay [18] is 0.0151; in assay [19], 0.0655; in assay [20], 0.282. Besides, the z-score in [2] was -0.535 (inactive); in assay [3], -0.823 (inactive); in [4], 0.48 (inactive); in [6], 0.395 (inactive); in [14], -1.94 (inactive).
For `C=CCC(OC(C)=O)[C@@H]1[C@@H](N(Cc2cccc3ccccc23)C(=O)c2ccc(C)cc2)c2cc(OCCCO)ccc2N1C(=O)c1ccc(-c2ccccc2)cc1` (stereo not given in full), the composite z-score is 0.578 in [1]; 0.298 in assay [5]; -0.11 in assay [7]; 0.314 in assay [8]; 0.387 in assay [9]; -0.0967 in assay [10]. Further, the composite z-score is 0.451 in assay [11]; -0.0044 in [12]; 0.322 in assay [13]; -0.162 in [15]; 0.0243 in assay [16]; 0.0513 in [17]. Also, the composite z-score in assay [18] was 0.268; in [19], -0.133; in [20], 1.08. In addition, the z-score in [2] was -2.24 (inactive); in [3], 0.167 (inactive); in assay [4] it was -0.347 (inactive); in [6] it was 1.29 (inactive); in assay [14], -1.15 (inactive).
`Cc1ccc(N2C(=O)c3ccccc3[C@@H](C(=O)NCC(F)(F)F)[C@@H]2c2ccc(CO)cc2)nc1`: the composite z-score was -0.359 in assay [1]; -0.338 in assay [5]; 0.0143 in [7]; -2.15 in assay [8]; -1.01 in assay [9]; -0.157 in assay [10]. Besides, the composite z-score is 1.72 in [11]; 0.476 in [12]; 1.22 in [13]; -1.15 in assay [15]; -1.18 in assay [16]; -2.69 in [17]. The composite z-score in assay [18] was -1.83; in [19] it was -1.69; in assay [20] it was -1.57. The z-score in assay [2] is -0.678 (inactive); in assay [3] it was -1.24 (inactive); in assay [4], 3.03 (inactive); in assay [6], 1.08 (inactive); in [14] it was -1.08 (inactive).
Consider `Cc1ccc(S[C@]2(C(=O)O)CC(=O)N(Cc3cc(C(F)(F)F)cc(C(F)(F)F)c3)[C@@H]2c2ccc(CO)cc2I)cc1`, for which the composite z-score in assay [1] was 1.33; in assay [5] it was 1.59; in assay [7] it was 0.107; in assay [8] it was -1.49; in assay [9], -0.913; in assay [10] it was -0.264. Moreover, the composite z-score is 1.3 in assay [11]; 0.483 in assay [12]; 1.16 in assay [13]; -0.458 in [15]; -1.13 in assay [16]; -1.65 in assay [17]. The composite z-score in [18] was -1.07; in [19], -1.38; in assay [20] it was 0.645. In addition, the z-score in [2] is -0.455 (inactive); in assay [3], -2.26 (inactive); in [4], 2.31 (inactive); in assay [6] it was 0.663 (inactive); in assay [14], -1.48 (inactive).
Consider `C=CCC(OC(C)=O)[C@@H]1[C@@H](N(Cc2cc3ccccc3o2)C(=O)c2ccc(C)cc2)c2cc(OCCCO)ccc2N1C(=O)c1ccc2ccccc2n1` (stereo not given in full), for which the composite z-score was 0.207 in assay [1]; 0.285 in assay [5]; -0.168 in assay [7]; 0.11 in [8]; 0.197 in [9]; -0.129 in assay [10]. The composite z-score was -0.222 in assay [11]; 0.164 in assay [12]; 0.504 in assay [13]; -0.146 in assay [15]; -0.216 in assay [16]; 0.311 in assay [17]. For the same compound, the values for the composite z-score in assay [18], in [19] and in assay [20] were 0.0952, -0.0273 and 1.51, respectively. In addition, the z-score in assay [2] is -0.0537 (inactive); in [3], -0.518 (inactive); in [4] it was -0.391 (inactive); in assay [6] it was 2.74 (inactive); in assay [14] it was -0.178 (inactive).
Turning to `COCCOC(=O)N1C(=O)[C@@]2(c3cc(C#CCNC(N)=O)ccc31)[C@H](c1ccc(OCCO)cc1)N1[C@H](c3ccccc3)[C@H](c3ccccc3)OC(=O)[C@H]1[C@@H]2C(=O)N1CCCCCCC1`, the composite z-score in [1] was 0.844; in [5], 0.789; in assay [7], 1.09; in assay [8] it was 0.406; in [9], 0.555; in assay [10], 0.0199. Further, the composite z-score is 0.795 in assay [11]; 1.48 in assay [12]; 1.11 in [13]; 0.198 in [15]; -0.246 in [16]; 0.0212 in [17]. Further, the composite z-score in [18] was found to be 0.895; in assay [19], 0.199; in assay [20], 1.69. Moreover, the z-score in [2] was 1.64 (inactive); in assay [3] it was 0.501 (inactive); in assay [4] it was 3.94 (inactive); in assay [6] it was 2.27 (inactive); in assay [14], -0.908 (inactive).
Regarding `C=CCOC(=O)[C@@H]1[C@H]2C(=O)O[C@H](c3ccccc3)[C@H](c3ccccc3)N2[C@H](c2ccc(OCCOC(=O)[C@H]3C[C@H]4C(=O)N[C@@H](CCCCNC(C)=O)C(=O)N4[C@H]3c3ccc(O)cc3)cc2)[C@@]12C(=O)Nc1ccc(I)cc12`, the composite z-score in assay [1] was 1.55; in [5], 1.39; in [7], -0.0974; in assay [8] it was 1.66; in [9], 1.07; in [10] it was 0.0333. In addition, the composite z-score in assay [11] is 1.3; in assay [12] it was -0.173; in assay [13], -0.119; in [15], 1.03; in assay [16] it was 1.28; in assay [17], 0.603. Besides, the figures for the composite z-score in [18], in [19] and in [20] were 1.19, 0.394 and 0.565, respectively. Also, the z-score is 1.38 (inactive) in assay [2]; 0.802 (inactive) in [3]; 4.48 (inactive) in [4]; -0.428 (inactive) in assay [6]; 0.711 (inactive) in assay [14].
Take `CCCCCCc1nc(C2CC2)c(C)c2c1[Si](C(C)C)(C(C)C)OC2`: the composite z-score in assay [1] is -1.09; in [5] it was -0.492; in [7], -0.0591; in assay [8] it was 0.168; in assay [9] it was -1.26; in [10] it was -0.202. Also, the composite z-score in [11] was -0.192; in assay [12] it was -0.124; in assay [13], 0.109; in assay [15], -0.391; in assay [16], -0.562; in assay [17] it was 0.138. In addition, the values for the composite z-score in [18], in [19] and in [20] were -0.127, 0.438 and 1.54, respectively. The z-score in assay [2] is -2.2 (inactive); in assay [3], -3.58 (inactive); in assay [4] it was -1.75 (inactive); in assay [6], 1.69 (inactive); in assay [14], -3.06 (inactive).
Regarding `CC[C@H]1C2=C3C(CC[C@H]4C(OC)OC[C@](C)([C@@H]34)N(C(=O)OC(C)(C)C)C2)C(CO)C1CO` (stereo not given in full), the composite z-score in assay [1] was found to be 1.4; in assay [5], 3.35; in assay [7], 0.762; in [8], 0.0676; in assay [9], 1.11; in [10], 0.477. Moreover, the composite z-score was 0.593 in assay [11]; 1.54 in assay [12]; 1.6 in [13]; 0.754 in assay [15]; 1.16 in [16]; 0.194 in assay [17]. In addition, the composite z-score in [18] is 1.07; in [19], -0.212; in assay [20] it was 0.828. Also, the z-score in [2] is -1.22 (inactive); in [3], 1.21 (inactive); in assay [4], -0.565 (inactive); in [6] it was -0.468 (inactive); in assay [14] it was -0.715 (inactive).
